The panel holds about 83,000 compounds, 20% with a hit somewhere; the sample as a whole holds those more often.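 Treatment: one concentration, 48 hours, 96-well format. Scoring: percent growth, with anything below 10 considered active.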 The source made the active and inactive calls.
Each compound was assayed on BT-549 breast (assay: NCI-60 one-dose screen, 48 h (100 = growth as untreated, 0 = no growth, -100 = all killed)). Settings: 10 µM unless noted.

Row | Compound | growth
1 | CC(C)(C)c1cc(NC(=O)Nc2ccc(-c3cn4c5c(sc4n3)CCc3c[nH]cc3-5)cc2)no1 | 18.7% (inactive)
2 | NS(=O)(=O)c1ccc(Nc2nc(Nc3ccccc3)nc(N3N=C(c4ccc(Cl)cc4)CC3c3ccc(Cl)cc3)n2)cc1 (stereo not drawn) | 73.2% (inactive)
3 | COc1ccc2sc(NC(=O)CCCCCCNC(=O)C(O)(O)C(F)(F)F)nc2c1 | 7.95% (active)
4 | N#C/C(=C\c1ccc(-c2ccc(Cl)cc2)o1)C(=O)Nc1ncc(Cc2ccc(Br)cc2)s1 | 24.7% (inactive)
5 | C#CCN(C)CCCOc1ccc(NCc2ccc(C(=O)NO)cc2)cc1Cl | 75.4% (inactive)
6 | COc1ccc(C(=O)c2c(N)c(C#N)cn2-c2ccc(Cl)cc2Cl)cc1 | 111% (inactive)
7 | C/C(=N\NC(=O)/C=C/CC(=O)O)c1nnn(-c2ccc([N+](=O)[O-])cc2)c1C | 103% (inactive)
8 | O=C(/C=C/c1ccc(F)cc1)Nc1cccc2cccnc12 | 115% (inactive)
9 | COc1ccccc1N1CCN(C2=C(Cl)C(=O)c3ncccc3C2=O)CC1 | 119% (inactive)
10 | NS(=O)(=O)c1cccc(Nc2nc(SCC(=O)c3ccc(Cl)cc3)nc3c2CCC3)c1 | 84.7% (inactive)
11 | CN(C)c1cccc2c(S(=O)(=O)Nc3cccc(-c4csc(NC(=O)CCCCCN5CCN(CCO)CC5)n4)c3)cccc12 | 87.5% (inactive)
12 | O=c1nc(Nc2ccc([N+](=O)[O-])cc2O)sc2ccccc12 | 50.6% (inactive)
13 | NC1C2CCC1CN(c1cnc(C(=O)Nc3cc(F)cc4cccnc34)cn1)C2 (stereo not drawn) | 94.7% (inactive)

Reference: PubChem BioAssay (NCI)
